Screening results (PubChem)
In the library only some 2.3% were active in any assay of this set; here they are far more common.
PDI inh: inhibitors of human PDI, primary screen, biochemical, turbidity, single point, plate reader; Protein disulfide-isomerase (Homo sapiens), P07237; PDI insulin aggregation turbidity, A650, 90 min; inhibition, % at 10 µM; actives 0.052% (n = 350,000); AID 588391, 2011;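 active = mean inhibition across replicates of 30% or more, whatever share of single replicates reach that level; inconclusive = mean inhibition below 30% while every single replicate reaches 30%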
SIRT5 block: SIRT5 desuccinylase inhibitors, primary screen, biochemical, fluorescence imaging, single point, set 5 | NAD-dependent protein deacylase sirtuin-5, mitochondrial (Homo sapiens), Q9NXA8 | Purified SirT5, succinyl-peptide AMC, trypsin-coupled fluorescence | inhibition, % at 15 µM | actives 1.1% (n = 330,000); in the data active = inhibition above about 15%; inconclusive = no clear call, values can overlap the other calls
DENV2 CPE: inhibitors of DENV2 cytopathic effect, primary screen, cell-based, plate reader, single concentration. DENV2-infected cells, cytopathic effect rescue. CPE inhibition, % at 9.99 µM. actives 1.7% (n = 350,000). AID 651640, 2012; in the data active = CPE inhibition above about 20%, passing the limit was not always enough; inconclusive = no clear call, values can overlap the other calls; tested in BHK-21 cells;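 note: 0% = median of neutral control wells and 100% = median of positive control wells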
ERp5 block: inhibitors of ERp5-driven insulin aggregation, primary screen, biochemical, turbidity, absorbance 650 nm, single point; Protein disulfide-isomerase A6 (Homo sapiens), Q15084; 90 min; actives 0.05% (n = 350,000); inhibition, % at 9.99 µM;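 active = mean replicate inhibition above about 25%, with every replicate also reaching it, limit read from the data, passing the limit was not always enough; inconclusive = only one of those two criteria met; inactive = neither criterion met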
Rtt109 Vps75: inhibitors of C. albicans Rtt109/Vps75 HAT, primary screen, biochemical, ThioGlo CoA-SH fluorescence, plate reader | Histone acetyltransferase RTT109 (Candida albicans (strain SC5314 / ATCC MYA-2876)), … | purified Rtt109/Vps75, 4 h | actives 0.16% (n = 330,000) | inhibition, % at 34.9 µM;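 active = inhibition of at least 50% in every replicate; inconclusive = best replicate reaches 50% inhibition but some replicates fall short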
Target sequence (Q5AAJ8 whole entry, looked up): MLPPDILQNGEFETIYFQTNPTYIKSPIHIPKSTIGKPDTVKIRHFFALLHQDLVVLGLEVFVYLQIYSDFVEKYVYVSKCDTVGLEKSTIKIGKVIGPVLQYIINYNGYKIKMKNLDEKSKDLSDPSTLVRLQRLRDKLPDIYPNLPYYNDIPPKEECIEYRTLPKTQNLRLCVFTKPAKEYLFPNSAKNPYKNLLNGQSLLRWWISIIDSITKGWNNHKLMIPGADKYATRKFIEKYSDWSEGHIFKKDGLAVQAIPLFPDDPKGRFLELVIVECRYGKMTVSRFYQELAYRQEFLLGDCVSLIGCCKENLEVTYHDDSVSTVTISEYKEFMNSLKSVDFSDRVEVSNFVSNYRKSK
* marks the source's active call; other numbers are inactive results.

Cc1ccc(OCCNC(=O)C2CCCCC2)cc1 was read as PDI inh -4.5, SIRT5 block 18.6*, ERp5 block -1.3 and Rtt109 Vps75 -5.5.
For O=C(c1ccncc1)N1CC2(C1)[C@H](c1ccccc1)[C@H](CO)N2CC1CC1 the results were SIRT5 block -1.2, DENV2 CPE -0.9 and ERp5 block -3.4.
Cc1ccc(-c2nc3ccccc3c(=O)o2)cc1 was read as PDI inh -6.2, SIRT5 block 16.4*, DENV2 CPE -0.8, ERp5 block 2.6 and Rtt109 Vps75 1.4.
Screening CC(C)NC(=O)Nc1ccc2c(c1)CC(=O)N([C@H](C)CO)C[C@H](C)[C@@H](CN(C)Cc1ccc(C(=O)Nc3ccccc3N)cc1)O2 returned SIRT5 block -3.7, DENV2 CPE 12.7 and ERp5 block 1.5.
COCC#Cc1ccc([C@@H]2[C@@H](CO)N3C(=O)CN(C(=O)C4CCOCC4)C[C@H]23)cc1 was read as SIRT5 block -6.7, DENV2 CPE -3.0 and ERp5 block -7.4.
Screening COc1ccc(NC(=O)N(C)C[C@H]2Oc3c(NS(=O)(=O)c4ccc(Cl)cc4)cccc3C(=O)N([C@H](C)CO)C[C@H]2C)cc1 returned SIRT5 block 4.9, DENV2 CPE 48.8* and ERp5 block 5.8.
`CCCCCCCCN1C(=O)[C@H](CC(=O)NCc2cccc(C(F)(F)F)c2)C[C@@]2(C(=O)OC)CC(C)(C)CC=C12` gave SIRT5 block 14.6, DENV2 CPE 43.9* and ERp5 block 4.7.
C[C@H]1CN([C@@H](C)CO)C(=O)c2cc(NC(=O)Nc3cccc4ccccc34)ccc2O[C@H]1CN(C)S(=O)(=O)c1ccccc1 was read as SIRT5 block 4.1, DENV2 CPE -2.9 and ERp5 block -1.2.
`O=C1c2ccccc2C(=O)N1CN(C(=O)c1ccccc1[N+](=O)[O-])c1ccc(F)cc1` gave PDI inh 2.9, SIRT5 block 0.2, DENV2 CPE 6.0, ERp5 block 1.5 and Rtt109 Vps75 -6.5.
Screening C[C@H](NC(=O)OCc1ccccc1)C(=O)NNC(=O)[C@H](C)NC(=O)OCc1ccccc1 returned PDI inh 2.0, SIRT5 block 21.2*, DENV2 CPE 0.2, ERp5 block 9.3 and Rtt109 Vps75 -6.6.
CCC(=O)Nc1ccc2c(c1)C(=O)N(C)C[C@H](OC)[C@@H](C)CN(CC1CCCCC1)[C@H](C)CO2 was read as SIRT5 block 18.1*, DENV2 CPE -4.1 and ERp5 block -1.2.
Screening CO[C@@H]1CN(C)C(=O)c2ccc(NC(=O)C3CCC3)cc2OC[C@@H](C)N(CC2CCCCC2)C[C@@H]1C returned SIRT5 block 9.0, DENV2 CPE 2.9 and ERp5 block 2.3.
Screening CC(C)NC(=O)Nc1ccc2c(c1)C(=O)N(C)[C@H]1CC[C@@H](CC(=O)NCC3CCCCC3)O[C@H]1CO2 returned SIRT5 block 0.8, DENV2 CPE 35.0* and ERp5 block 4.6.
`C[C@H]1CN([C@@H](C)CO)C(=O)c2cc(NS(=O)(=O)c3ccc(F)cc3)ccc2O[C@H]1CN(C)C` gave SIRT5 block -2.2, DENV2 CPE 18.6 and ERp5 block 5.6.
`COc1cccc(CNC(=O)C[C@@H]2CC[C@H](NC(=O)C3CCOCC3)[C@H](CO)O2)c1` gave SIRT5 block -2.6, DENV2 CPE -2.3 and ERp5 block -0.9.
`CO[C@@H]1CN(C)C(=O)c2cc(NC(=O)c3ccccc3F)ccc2OC[C@H](C)N(CC2CC2)C[C@@H]1C` gave SIRT5 block -3.7, DENV2 CPE 42.6* and ERp5 block -0.3.
`COC(=O)c1cc(OC)c(OC)cc1NC(=O)c1cc(OC)cc(OC)c1` gave PDI inh 17.0, SIRT5 block 15.7*, ERp5 block -3.1 and Rtt109 Vps75 -12.2.
O=c1c(OC2OC(CO)C(O)C(O)C2O)c(-c2ccc(O)c(O)c2)oc2cc(O)cc(O)c12 (configuration not stated) was read as PDI inh 53.8*, ERp5 block 1.6 and Rtt109 Vps75 3.2.
CC1CCN(CCCCOc2ccc([N+](=O)[O-])cc2)CC1 was read as PDI inh -2.4, SIRT5 block -0.5, DENV2 CPE 18.4, ERp5 block -0.4 and Rtt109 Vps75 5.2.
`O=c1c2c(O)cc(O)cc2oc2c(O)ccc(O[C@H]3O[C@@H](CO)[C@H](O)[C@@H](O)[C@@H]3O)c12` gave PDI inh 2.1, SIRT5 block 5.0, DENV2 CPE -10.5, ERp5 block 0.2 and Rtt109 Vps75 -3.5.
Screening C[C@@H]1CCCCO[C@@H](CN(C)CC2CCCCC2)[C@H](C)CN([C@@H](C)CO)C(=O)c2cc(NC(=O)CCC(F)(F)F)ccc2O1 returned DENV2 CPE -6.1.
`CCCN1C[C@H](C)[C@H](OC)CN(C)C(=O)c2cc(NC(=O)c3ccno3)ccc2OC[C@H]1C` gave SIRT5 block 1.0, DENV2 CPE 11.8 and ERp5 block -6.4.
`OCC[C@H]1C[C@@H](O)[C@H](O)[C@@]2(CCc3ccccc3CO2)O1` gave PDI inh -9.5, SIRT5 block -6.7, DENV2 CPE 48.0*, ERp5 block -1.4 and Rtt109 Vps75 -4.8.
For CSC(=NS(=O)(=O)c1ccc(N)cc1)NS(=O)(=O)c1cccs1 the results were PDI inh -4.0, SIRT5 block 53.3*, DENV2 CPE -10.2, ERp5 block 2.0 and Rtt109 Vps75 7.2.
Screening O=C(N[C@@H]1CC[C@@H](CC(=O)N2CCN(c3ccccc3)CC2)O[C@H]1CO)c1ccncc1 returned SIRT5 block -1.0, DENV2 CPE 30.9* and ERp5 block -2.7.
`C[C@H](CO)N1C[C@H](C)[C@H](CN(C)S(=O)(=O)c2ccccc2)Oc2ncc(-c3cccc(F)c3)cc2C1=O` gave SIRT5 block -1.0, DENV2 CPE -3.2 and ERp5 block -2.8.
Cc1ccc(-c2nn(-c3ccccc3)cc2C=C2SC(=S)N(CCS(=O)(=O)O)C2=O)cc1 was read as PDI inh -3.4, SIRT5 block 55.0*, DENV2 CPE -5.4 and ERp5 block -2.7.
O=C(c1ccc2c(c1)OCO2)N1CC[C@@H]2[C@@H](CO)Nc3ccc(-c4ccccc4)cc3[C@@H]21 was read as SIRT5 block 10.7, DENV2 CPE -8.2 and ERp5 block -2.6.
